High-throughput results as filed in PubChem.
NPSR antagonist = blocks cAMP signaling of the human neuropeptide S receptor. CHO-NPSR cells, cAMP TR-FRET, antagonist mode. actives 1% (n = 220,000). Q6W5P4. Potency, µM (highest dose often 38.3 µM), for the others: top-dose activity change, negative = inhibition, actives largely listed as inhibitors; also: nearly all actives have a fitted effect of over 50% in size
Tau fibril FP = blocks human tau fibril formation measured by polarization; P10636; K18 P301L tau heparin fibrillization, Alexa594 FP, 6 h; Potency, µM (series often up to 57.7 µM), for the others: at the top dose activity, negative = inhibition, actives largely listed as inhibitors; actives 0.39% (n = 280,000); AID 1468; also: nearly all actives have a fitted effect of over 55% in size
Target sequence (P10636 561-689 P618L limits assumed): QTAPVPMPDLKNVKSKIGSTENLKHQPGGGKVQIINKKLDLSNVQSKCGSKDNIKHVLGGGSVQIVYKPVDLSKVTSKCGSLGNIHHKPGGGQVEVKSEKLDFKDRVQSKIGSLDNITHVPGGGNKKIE
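Read-out: fluorescence polarization of Alexa 594-labeled tau (0.24 uM), 555 nm excitation, 632 nm emission. Mixtures held 15 uM unlabeled K18 P301L, compound and 20 uM heparin, pH 7 acetate buffer, incubated 6 hr at 37 C.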
Tau fluor counter = counter-screen for tau fibril formation inhibitors. tau K18 P301L Alexa594 fluorescence, heparin fibrillization. Potency, µM (highest dose often 57.7 µM), inactives show top-dose activity change, negative = decrease. actives 0.93% (n = 280,000). AID 1463; also: nearly all actives have a fitted effect of over 55% in size
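Human tau K18 P301L (15 uM unlabeled, 0.24 uM Alexa 594-labeled) in 100 mM sodium acetate pH 7 with 20 uM heparin, 6 hr at 37 C. ThT 30 uM added, 1 hr ambient; Alexa 594 FP and total fluorescence read at 555/632 nm.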
HPGD inh = inhibitors of human 15-hydroxyprostaglandin dehydrogenase (HPGD); P15428; AID 894; Potency, µM, without a hit: at the top dose activity change, negative = inhibition, actives largely listed as inhibitors; actives 4.3% (n = 150,000); purified HPGD, NADH fluorescence kinetic, PGE2 substrate; active = well fitted inhibition curve with a large enough effect, not every such curve was filed as active; inconclusive = small, poorly fitted or top-dose-only effect, or another doubt; inactive = no such curve, though single readings can be large or run the other way
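NADH formation kinetics: reaction with 30 uM PGE2 and 1 mM NAD+ (final), 20 nM enzyme, Tris-HCl pH 8 with Tween 20, after 15 min compound preincubation at room temperature. Fluorescence change, last versus first of five reads.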
ALDH1A1 block = ALDH1A1 (human) enzyme inhibition | P00352 | Purified ALDH1A1, NADH fluorescence, propionaldehyde substrate | Potency, µM (series often up to 75.3 µM), for inactives: top-dose activity, negative = inhibition, hits mostly inhibitors | actives 7.3% (n = 220,000); active = well fitted inhibition curve with a large enough effect, not every such curve was filed as active; inconclusive = small, poorly fitted or top-dose-only effect, or another doubt; inactive = no such curve, though single readings can be large or run the other way;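 also: plate controls were no enzyme wells and a reference inhibitor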
Target sequence (P00352 whole entry, looked up): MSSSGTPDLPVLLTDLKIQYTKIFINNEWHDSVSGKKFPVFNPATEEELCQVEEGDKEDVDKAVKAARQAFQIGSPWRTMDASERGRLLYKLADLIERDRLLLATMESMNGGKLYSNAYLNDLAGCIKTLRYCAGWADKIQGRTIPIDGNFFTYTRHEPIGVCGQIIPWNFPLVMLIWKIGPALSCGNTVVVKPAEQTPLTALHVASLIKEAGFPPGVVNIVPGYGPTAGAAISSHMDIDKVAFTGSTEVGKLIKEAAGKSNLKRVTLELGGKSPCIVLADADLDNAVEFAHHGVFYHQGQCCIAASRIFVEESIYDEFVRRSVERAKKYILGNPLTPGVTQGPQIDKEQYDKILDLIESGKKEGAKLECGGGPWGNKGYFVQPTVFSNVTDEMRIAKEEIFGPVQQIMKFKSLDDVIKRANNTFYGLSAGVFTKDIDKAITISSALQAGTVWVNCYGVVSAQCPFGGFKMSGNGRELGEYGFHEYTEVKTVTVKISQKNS
Tau ThT inhib = inhibitors of human tau fibril formation, thioflavin T binding. actives 2.1% (n = 270,000). Potency, µM (top dose mostly 57.4 µM), for the others: at the top dose activity, negative = inhibition, hits mostly inhibitors. recombinant tau K18 P301L (four-repeat tau fragment), heparin-induced fibrillization, ThT fluorescence. P10636; also: nearly all actives have a fitted effect of over 55% in size
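K18 P301L tau (15 uM + 0.24 uM Alexa 594-tagged), heparin 20 uM, NaOAc pH 7, 6 h 37 C; ThT 30 uM, 1 h RT, ex 450/em 510 nm.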
Starred values were filed as active, the others as inactive; ? = inconclusive; nt = not tested or not shown; ! = not active in a repeat; [ ] = remark or other dose. The list is not random: actives were taken first. Their share in the collection is about 9.5%. Unless noted, calls follow the shape of the dose curve; as a rule, active = well fitted curve in the direction sought with a large enough effect; inconclusive = small, poorly fitted or top-dose-only effect, or another doubt; inactive = no such curve, though single readings can be large; an effect the other way counts as inactive or inconclusive. Unless noted, % is scaled to controls: 0 for no effect and ±100 for the full control effect; potency is read from the fitted curve at half-maximal effect.

SMILES | NPSR antagonist | Tau fibril FP | Tau fluor counter | HPGD inh | ALDH1A1 block | Tau ThT inhib
CN1c2ccccc2C(C)(C)C12C=Nc1c(ccc3ccccc13)O2 (stereo not given) | -17%[46.1 µM] | ? | ? | -13% | -14% | 32µM*
Cc1cc(/C=C(\C#N)C(=O)Nc2ccc(F)cc2)c(C)n1-c1ccc(N2CCOCC2)c([N+](=O)[O-])c1 | -21%[46.1 µM] | -5% | ? | -16% | 16µM* | ?
COc1ccc(S(=O)(=O)n2nc(-c3cc(OC)c(OC)c(OC)c3)cc2N)cc1OC | -7%[46.1 µM] | 9% | ? | -11% | 5% | -3%
CCC(C)C(NC(=O)[C@@H](NC(=O)c1ccccc1F)C(C)C)C(=O)OC (stereo not given in full) | -9%[46.1 µM] | 0% | -9% | -5% | 1% | -10%
Cc1ccc(OCC(=O)Nc2ccc(N3CCOCC3)cc2)c([N+](=O)[O-])n1 | 4% | 2% | -9% | nt | 3% | -17%
CCN1C(=O)S/C(=C\c2ccc(N3CCOCC3)cc2C)C1=O | -16%[46.1 µM] | 1% | -18% | nt | -15% | -13%
Cc1ccc(NC(=O)CSc2ccc(-c3cccs3)nn2)cc1Cl | nt | ? | -24% | nt | nt | -1%
C=CCn1c(SC(C)C#N)nc2sc(CC)cc2c1=O (stereo not given) | -29% | -7% | -13% | nt | 2µM* | -13%
NC(=O)C1CCN(C(=O)c2ccc3c(=O)n(Cc4ccco4)c(SCC(=O)c4ccccc4)nc3c2)CC1 | -56% | -17% | ? | nt | 14µM* | -19%
Cc1ccccc1N1C(=O)CC(Sc2nnc(-c3ccccc3)o2)C1=O (stereo not given) | ? | -8% | -11% | -29% | 7.9µM* | ?
FC(F)(F)c1nc2nncn2c2c1CCCCC2 | -1%[46.1 µM] | 2% | -4% | ? | ? | -7%
O=C(CSc1nc2[nH]ncc2c(=O)[nH]1)N1CCCCC1 | 31% | 3% | 2% | -9% | 20µM* | 6%
CCc1cccc2c(-c3ccccc3)c3c(nc12)OCC3 | nt | -11% | -20% | ? | ? | ?
CCOC(=O)c1c(NC(=O)c2cc(-c3ccc(Cl)s3)nc3ccccc23)sc(C(N)=O)c1C | 19% | 4% | -6% | -6% | 7% | -6%
O=C(c1ccncc1)N1CCC[C@@]2(CCN(Cc3ccncc3)C2)C1 | nt | nt | nt | -13% | 22µM* | nt
O=C(NCCc1c[nH]c2ccccc12)OCCSS(=O)(=O)O | 2% | ? | -15% | nt | 15% | 14µM*
CCOc1cccc(C(=O)Nc2cc(-c3nn4c(C)nnc4s3)ccc2C)c1 | 12% | 8% | -8% | -9% | 14% | -14%
COc1ccc(Cn2nnnc2C(c2cc3cc(C)ccc3[nH]c2=O)N2CCOCC2)cc1 (stereo not given) | -11%[46.1 µM] | -15% | -10% | ? | ? | ?
CC(=O)c1sc2nc(-c3ccco3)ccc2c1N | -28% | -2% | ? | nt | nt | 7.1µM*
CCN=C(N)CSS(=O)(=O)O | nt | nt | nt | -1% | -7%[13.5 µM] | nt
O=[N+]([O-])c1c(NCCCO)cc(SCc2ccco2)c2nonc12 | -20% | ? | ? | -12% | ? | 7.9µM*
CC(=O)OCC(=O)Nc1ccc(Cl)cc1Cl | -1%[46.1 µM] | 0% | 9% | 20µM* | 1% | 7%
O=C(NC1CC(=O)N(c2ccc3c(c2)OCCO3)C1)c1c(F)cccc1Cl (stereo not given) | nt | -9% | 1% | nt | nt | 2%
COc1cc(/C=C2\SC(=Nc3c(C)n(C)n(-c4ccccc4)c3=O)NC2=O)ccc1O | -30% | -2% | -22% | 14µM* | -5% | ?
CC(=O)Nc1cccc(C(=O)N/N=C/c2ccc(F)cc2)c1 | 4% | -3% | -3% | -15% | 4% | -16%
SMILES | NPSR antagonist | Tau fibril FP | Tau fluor counter | HPGD inh | ALDH1A1 block | Tau ThT inhib
O=C(Nc1ccc(S(=O)(=O)N2CCCCC2)cc1)C1CCCN(C(=O)c2ccc(Cl)cc2)C1 (stereo not given) | -12% | 0% | 4% | ? | -3% | 8%
Cn1c(CSc2nc3ccc(Br)cc3[nH]2)nc2ccccc21 | -14%[46.1 µM] | -9% | ? | -7% | 4% | -10%
Brc1cnc2nc[nH]c2c1 | 9% | 2% | -5% | nt | nt | nt
Cc1cn(C)c(CC(=O)Nc2cccc(C#N)c2)c1C(=O)O | nt | -5% | -12% | nt | nt | -8%
COc1ccc(-c2n[nH]c(C)c2-c2cc(OC)ccc2O)cc1 | -9%[46.1 µM] | -8% | -19% | -20% | ? | -10%
CC1CCCCC1NCC#CCOc1ccc(Cl)cc1 (stereo not given) | -13% | -7% | -8% | nt | -25% | -7%
CC1CCC2C(=O)N3C(CCC(C)[C@H]3c3cccc(N4CCCC4=O)c3)C(=O)N2C1c1cccc(N2CCCC2=O)c1 (stereo not given in full) | nt | -6%[11.6 µM] | -19%[11.6 µM] | nt | 0%[13.5 µM] | -16%[11.5 µM]
COc1ccc(NC(=O)c2cccc3c(=O)c4c([nH]c23)CCCC4)cc1 | nt | -4% | -8% | nt | nt | ?
Cc1cccc(C(=O)Nc2sc(-c3ccccc3)cc2C(=O)O)c1 | 13µM* | 14% | ? | nt | nt | 14µM*
O=C(Nc1ccc(F)c(Cl)c1)N1CC=C(c2c[nH]c3ccccc23)CC1 | nt | ? | 7.9µM*[quencher] | nt | nt | 6.3µM*
O=C(CSc1cccc2cccc(Cl)c12)NCc1cccs1 | -21% | 2% | ? | 10µM* | -5% | ?
O=C(Cn1nnc(-c2ccc(CN3CCOCC3)cc2)n1)N1CCCc2ccccc21 | -7%[46.1 µM] | 0% | -3% | -10% | 1% | -8%
OC1(c2cccc(C(F)(F)F)c2)CCN(c2ncnc3c2[nH]c2ccc(F)cc23)CC1 | 13µM* | -15% | ? | ? | ? | ?
CC(/C=C/C(=O)NO)=C\[C@@H](C)C(=O)c1ccc(N(C)C)cc1 | nt | -9% | -22% | -22% | 28µM*! | ?
Cc1ccc(S(=O)(=O)c2cn(C)c3cc(N4CCCCCC4)c(F)cc3c2=O)cc1 | nt | 7% | 1% | nt | nt | 5%
Fc1cccc(NC(=S)NNc2c3ccccc3nc3ccccc23)c1 | -31% | -17% | 11µM*[quencher] | nt | 3.2µM* | 7.9µM*
CC(C)(C)c1nnc2sc(SCCN3C(=O)c4ccccc4C3=O)nn2c1=O | 3%[7.67 µM] | -4% | -6% | -14% | -2% | -10%
O=C(NC1CCCC1)c1nc2c(nnn2Cc2ccccc2Cl)c(=O)[nH]1 | -13%[46.1 µM] | 8% | -1% | ? | -2% | -9%
O=C1c2ccccc2CN1CCSC(=S)N1CCOCC1 | 14% | -1% | 2% | 28µM* | ? | -5%
